Our source for the activity increase over dofetilide control, less the hit threshold values is PubChem BioAssay AID1835 (Johns Hopkins Ion Channel Center, 2009).

The whole screen tested about 2,400 compounds, of which about 750 (31%) were called active.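 Rule for the calls: active = median signal gain over dofetilide-blocked control wells reaching their mean plus 3 SD, so readout 1 at least 0; inactive = the rest.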 This is one part of the list. Where a SMILES comes first, the peptide text is derived from it. The star is where a group is joined. Cbz = O=C(OCc1ccccc1)*

Chain of Voltage-gated inwardly rectifying potassium channel KCNH2 (Homo sapiens) (Q12809 whole entry, looked up): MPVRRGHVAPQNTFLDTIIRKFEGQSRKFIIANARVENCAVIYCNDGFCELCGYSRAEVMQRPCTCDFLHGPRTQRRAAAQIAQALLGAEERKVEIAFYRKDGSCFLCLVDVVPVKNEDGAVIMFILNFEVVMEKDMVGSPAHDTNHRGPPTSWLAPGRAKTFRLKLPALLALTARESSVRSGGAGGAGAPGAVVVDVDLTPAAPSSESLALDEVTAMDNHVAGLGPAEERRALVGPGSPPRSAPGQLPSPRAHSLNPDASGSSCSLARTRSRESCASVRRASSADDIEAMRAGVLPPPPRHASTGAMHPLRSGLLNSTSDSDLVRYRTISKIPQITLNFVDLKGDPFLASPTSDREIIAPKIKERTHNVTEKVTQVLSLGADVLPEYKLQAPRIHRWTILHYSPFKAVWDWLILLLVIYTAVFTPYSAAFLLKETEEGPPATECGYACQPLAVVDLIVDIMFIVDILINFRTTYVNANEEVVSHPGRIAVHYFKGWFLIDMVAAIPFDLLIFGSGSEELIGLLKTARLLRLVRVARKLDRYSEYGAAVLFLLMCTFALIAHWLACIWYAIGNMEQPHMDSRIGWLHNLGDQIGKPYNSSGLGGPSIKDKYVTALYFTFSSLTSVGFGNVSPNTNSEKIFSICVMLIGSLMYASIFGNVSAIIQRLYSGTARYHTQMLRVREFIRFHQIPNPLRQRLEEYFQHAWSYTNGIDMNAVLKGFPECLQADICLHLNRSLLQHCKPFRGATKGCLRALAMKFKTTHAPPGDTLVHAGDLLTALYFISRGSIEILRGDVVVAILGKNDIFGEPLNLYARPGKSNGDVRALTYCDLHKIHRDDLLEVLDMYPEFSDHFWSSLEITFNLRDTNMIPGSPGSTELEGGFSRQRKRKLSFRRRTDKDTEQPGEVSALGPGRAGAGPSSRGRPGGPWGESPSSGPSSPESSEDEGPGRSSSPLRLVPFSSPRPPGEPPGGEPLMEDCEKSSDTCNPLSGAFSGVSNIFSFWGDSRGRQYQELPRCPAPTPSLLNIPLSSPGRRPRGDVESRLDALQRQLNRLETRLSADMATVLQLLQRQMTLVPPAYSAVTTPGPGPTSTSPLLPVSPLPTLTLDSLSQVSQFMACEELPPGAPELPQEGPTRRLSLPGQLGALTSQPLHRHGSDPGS

The experiment has as its target Voltage-gated inwardly rectifying potassium channel KCNH2 (Homo sapiens) (UniProt Q12809). Briefly: modulators restoring hERG flux under dofetilide – cell-based, thallium flux, duplicate retest, dofetilide IC70, confirmation (AID 1835). To be noted: hERG cell line, FluxOR thallium flux, dofetilide-blocked; at 10 µM; active compounds read high. Background: The hERG channel carries a current that helps repolarise heart muscle cells.
As to `CCC(C)C(NC(=O)C(C)NC(=O)CNC(=O)CNC(=O)OCc1ccccc1)C(=O)OC` (stereo not given) (Cbz-GGAI-OMe; configuration not given here), the activity increase over dofetilide control, less the hit threshold was -22% (inactive).
Take `Cc1onc(-c2ccccc2)c1C(=O)NC(=S)Nc1sc2c(c1C#N)CCC(C)C2` (stereo not given): the activity increase over dofetilide control, less the hit threshold is 24% (active).
For `Cc1nc2c(C(=O)NCCc3ccccc3)c[nH]n2c(=O)c1Cl`, the activity increase over dofetilide control, less the hit threshold was -3% (inactive).
On to `O=C(Cc1ccccc1)Nn1c(-c2ccccc2)nc2ccccc2c1=O`, for which the activity increase over dofetilide control, less the hit threshold was -15% (inactive).
Take `CCc1ccc2c(c1)c(N=NC1=NC(=O)CS1)c(O)n2CC`: the activity increase over dofetilide control, less the hit threshold is 39% (active).
As for `COc1cccc(N2CC(C(=O)Nc3nnc(SCC(=O)NCC4CCCO4)s3)CC2=O)c1` (stereo not given), the figure is -4% (inactive); as for `COc1ccccc1CNC(=O)CCCC(=O)n1ncc2cc(C)ccc21`, -12% (inactive).
As for `Cc1ccc(C(C(=O)NC(C)(C)C)N(Cc2cccnc2)C(=O)C(=O)NC2CCCCC2)o1` (stereo not given), the figure is 0% (active); as for `O=C(NC(=S)N1CCCc2ccccc21)c1ccc([N+](=O)[O-])cc1`, 11% (active); as for `COc1ccc(-c2csc(NC(=S)NC(=O)c3ccco3)n2)cc1Br`, -17% (inactive).
In the case of `O=[N+]([O-])c1cc(F)c2cccnc2c1O`, the activity increase over dofetilide control, less the hit threshold was -6% (inactive).
The figure for `CC12CCC(C(=O)OC3CCCCC3)(OC1=O)C2(C)C` (stereo not given) is -17% (inactive); for `CCOC(=O)N1CCN(C(=O)c2ccc(CN(c3ccc(C)c(C)c3)S(C)(=O)=O)cc2)CC1` it is 8% (active); for `Cc1ccc(NC(=O)CN2C(=O)S/C(=C\c3ccc(-c4cccc(C(=O)O)c4C)o3)C2=O)cc1` it is 25% (active).
Consider `O=C(Nc1ccc(Oc2cccnc2)cc1)c1cccc([N+](=O)[O-])c1`, for which the activity increase over dofetilide control, less the hit threshold is -6% (inactive).
The figure for `OCCN1CCN(c2ncnc3c2sc2nc(N4CCOCC4)c4c(c23)CCC4)CC1` is -27% (inactive); for `Cc1cccc(C(=O)CC(=O)c2cc(Cl)ccc2O)c1` it is -7% (inactive); for `COc1cc2c(=O)nc3n(c2cc1OC)C(c1ccccc1)N=C(N)N3` (stereo not given) it is -8% (inactive).
Regarding `O=C(COc1ccc2ccccc2c1)NNC(=O)C(=O)Nc1ccccc1`, the activity increase over dofetilide control, less the hit threshold was 55% (active).
As for `Cc1noc(C)c1-c1nnc(-c2ccc(C(F)(F)F)cc2)o1`, the activity increase over dofetilide control, less the hit threshold was -11% (inactive).
As for `COc1cc2c(cc1OC)CN(C(=O)c1sccc1C)CC2`, the figure is -13% (inactive).
The figure for `O=C(N/N=C/c1ccc(-c2ccccc2)o1)c1ccccc1O` is -1% (inactive).
As for `CC(C)Nc1nc(SCC(N)=O)nc(N2CCOCC2)n1`, the figure is -12% (inactive); as for `CN(Cc1cnn(C)c1)C(=O)C1CCC(=O)N(Cc2cccc(C(F)(F)F)c2)C1` (stereo not given), -10% (inactive); as for `Cc1ccc(C(=O)NC(=S)N(C)C2CCCCC2)cc1Br`, -5% (inactive).
Turning to `CCC(=O)Nc1cc(-c2nnc(OC)c3ccccc23)ccc1N1CCOCC1`, the activity increase over dofetilide control, less the hit threshold is -1% (inactive).
With `Cc1cccc(C(=O)NC(=S)NNC(=O)c2ccc(Cl)cc2)c1`, the activity increase over dofetilide control, less the hit threshold is -10% (inactive).
The figure for `O=C(Nc1ccc(Cl)cc1)Nn1cnnc1` is -14% (inactive); for `N#Cc1c(NC(=O)c2cc(-n3cnnc3)ccc2Cl)sc2c1CCCC2` it is 5% (active).
Take `CCOC(=O)c1c(C)[nH]c(C)c1S(=O)(=O)N1CCCCC1`: the activity increase over dofetilide control, less the hit threshold is 4% (active).
For the compound `O=C(CCSCCc1ccccn1)Nc1cccc([N+](=O)[O-])c1`, the activity increase over dofetilide control, less the hit threshold is -4% (inactive).
`Cc1ccccc1NC(=S)NC(=O)c1cc(-c2ccccc2)nc2ccccc12`: the activity increase over dofetilide control, less the hit threshold was 27% (active).
In the case of `COc1cccc(C=NCCCN=Cc2cccc(OC)c2O)c1O`, the activity increase over dofetilide control, less the hit threshold is 9% (active).
In the case of `O=C(O)C/C(=C\c1cc(Br)cs1)c1nc2ccccc2o1`, the activity increase over dofetilide control, less the hit threshold was -6% (inactive).
As for `O=C(O)CCCNC(=O)c1nn(Cc2ccccc2)c(=O)c2ccccc12`, the figure is 3% (active).
The figure for `COc1ccc(N2CCN(C(=S)NC(=O)c3cccs3)CC2)c([N+](=O)[O-])c1` is 1% (active); for `O=C(CSc1cccc2cccnc12)N/N=C/c1cccnc1` it is -19% (inactive); for `CCN(CC(=O)Nc1c(F)cccc1F)C(=O)c1ccc(Cl)c(S(=O)(=O)N2CCCCC2)c1` it is -19% (inactive).
The figure for `CCC(=O)Nc1ccc(C(=O)NNC(=O)c2cc([N+](=O)[O-])cc([N+](=O)[O-])c2)cc1` is -13% (inactive).
As for `Cc1cccc(NC(=O)C(=O)NNC(=O)c2ccc(C(C)(C)C)cc2)c1`, the activity increase over dofetilide control, less the hit threshold is 83% (active).
`O=C(N/N=C/c1cc(Cl)ccc1O)c1ccccc1Br`: the activity increase over dofetilide control, less the hit threshold is -3% (inactive).
`Fc1ccc(N2CCN(c3ccc4c(C(F)(F)F)cc(C(F)(F)F)nc4n3)CC2)cc1`: the activity increase over dofetilide control, less the hit threshold was -8% (inactive).
For `CCc1ccc(/C=c2\s/c(=C\C(=O)C(C)(C)C)[nH]c2=O)cc1`, the activity increase over dofetilide control, less the hit threshold is -6% (inactive).
Regarding `CC(C)C1Cc2c(sc3[nH]c(=S)n(Cc4ccccc4)c(=O)c23)CO1` (stereo not given), the activity increase over dofetilide control, less the hit threshold was 16% (active).
Consider `Cc1cc(N2CCN(C)CC2)nc(N2CCOCC2)n1`, for which the activity increase over dofetilide control, less the hit threshold is -6% (inactive).
For the compound `CC(C)(C)C1(O)CC(C(F)(F)F)=NN1C(=O)Cc1ccc([N+](=O)[O-])cc1` (stereo not given), the activity increase over dofetilide control, less the hit threshold is -19% (inactive).
The figure for `Cc1sc2nc(C(C)C)nc(SCC(=O)NCc3ccco3)c2c1C` is 16% (active).
For `O=C(NC(=S)Nc1cccc(Cl)c1N1CCCCC1)c1ccco1`, the activity increase over dofetilide control, less the hit threshold is 52% (active).
The figure for `O=C(NNc1nc2c(F)cccc2s1)c1cc(=O)c2ccccc2o1` is 6% (active); for `COc1ccccc1NC1=C(NC(C)=O)C(=O)c2ccccc2C1=O` it is -7% (inactive).
